Test [1] concerns the target Serine/threonine-protein kinase PAK 6 (Homo sapiens) (UniProt Q9NQU5). The note with it: at 1 µM.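 Also: values are mean percent inhibition of PAK6 kinase.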
The test system of test [2] is Tyrosine-protein kinase ABL1 (Homo sapiens), P00519 [E255K]. The note with it: at 0.1 µM.
The test system is the same in test [3]. Conditions: at 1 µM.
For test [4], the system named is Tyrosine-protein kinase ABL1 (Homo sapiens), P00519 [H396P]. The note with it: at 0.1 µM.
Test [5] shares this test system. Conditions: at 1 µM.
Test [6] deals with Tyrosine-protein kinase ABL1 (Homo sapiens), P00519 [M351T]. Conditions: at 0.1 µM.
Test [7] has the same test system. Conditions: at 1 µM.
Test [8] has as its system Tyrosine-protein kinase ABL1 (Homo sapiens), P00519 [Q252H]. The note with it: at 0.1 µM.
The test system is the same in test [9]. Conditions: at 1 µM.
The subject of test [10] is Tyrosine-protein kinase ABL1 (Homo sapiens), P00519 [T315I]. Conditions: at 0.1 µM.

Serine/threonine-protein kinase PAK 6 (Homo sapiens), sequence (Q9NQU5 whole entry, looked up): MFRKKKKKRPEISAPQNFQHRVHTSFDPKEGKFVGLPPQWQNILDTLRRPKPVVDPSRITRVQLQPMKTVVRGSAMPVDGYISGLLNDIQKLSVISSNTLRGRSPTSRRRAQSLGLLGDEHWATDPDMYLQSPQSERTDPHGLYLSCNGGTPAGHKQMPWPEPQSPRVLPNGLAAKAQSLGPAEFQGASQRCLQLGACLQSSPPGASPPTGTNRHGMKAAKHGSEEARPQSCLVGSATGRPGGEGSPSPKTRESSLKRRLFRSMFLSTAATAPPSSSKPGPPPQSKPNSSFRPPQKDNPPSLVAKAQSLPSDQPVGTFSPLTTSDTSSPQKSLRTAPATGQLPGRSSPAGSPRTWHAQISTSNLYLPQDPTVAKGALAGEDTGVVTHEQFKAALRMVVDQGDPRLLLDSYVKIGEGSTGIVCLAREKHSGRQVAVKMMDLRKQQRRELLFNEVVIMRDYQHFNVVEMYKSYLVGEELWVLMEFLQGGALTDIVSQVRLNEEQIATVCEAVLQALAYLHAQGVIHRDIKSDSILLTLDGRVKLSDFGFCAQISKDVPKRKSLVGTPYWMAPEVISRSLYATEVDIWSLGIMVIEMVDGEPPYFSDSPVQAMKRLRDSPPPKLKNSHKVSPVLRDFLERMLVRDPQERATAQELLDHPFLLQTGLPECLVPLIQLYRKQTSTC

On to `CCS(=O)(=O)c1ccc(OC)c(Nc2ncc(-c3cccc(-c4ccccc4F)c3)o2)c1`, for which the inhibition (in general, the relative decrease from the control value, in per cent) was 1.97% in test [1]; 40.6% in test [2]; 84.4% in [3]; 34.5% in [4]; 82% in test [5]; 44.6% in test [6]. Further, the inhibition is 86.9% in [7], 37.9% in test [8], 84.6% in test [9] and 1.82% in test [10].

Regarding `NC(=O)c1cc(-c2ccc(F)cc2)cc(-c2ccncc2)c1N`, the inhibition is -7.94% in test [1]; 3.29% in [2]; 4.43% in [3]; 3.43% in test [4]; 5.86% in test [5]; 2.81% in test [6]. In addition, the inhibition came out at 2.85% in test [7], 4.84% in test [8], 5.67% in test [9] and 3.32% in [10].

Regarding `CCc1cccc(CC)c1/C=C/c1cncc(C(=O)NC)c1`, the inhibition is 11.5% in test [1]; 3.61% in test [2]; 17.5% in test [3]; 7.45% in test [4]; 37.4% in test [5]; 7.15% in [6]. Further, the inhibition is 32.1% in test [7], 3.16% in test [8], 12.1% in test [9] and 2.72% in [10].

Regarding `COc1ccc(C2=C(N3CCc4ccccc43)C(=O)NC2=O)cc1`, the inhibition in test [1] was -1.91%; in test [2], 3.46%; in test [3], 3.94%; in test [4], 3.85%; in test [5] it was 5.26%; in test [6] it was -0.47%. Also, the inhibition is 7.03% in [7], 4.56% in test [8], 6.15% in test [9] and 3.54% in test [10].

Take `Fc1ccc(-c2ncn(CCCN3CCOCC3)c2-c2ccncc2)cc1`: the inhibition in [1] was -7.59%; in test [2], 0.23%; in test [3] it was 0.13%; in test [4] it was 0.23%; in test [5] it was -0.46%; in test [6], -2.27%. The inhibition was 1.4% in test [7], -1.12% in [8], -0.09% in test [9] and -1.3% in test [10].

As to `Fc1ccc(-c2ncn(C3CCNCC3)c2-c2ccnc(Oc3ccc(Oc4ccccc4)cc3)n2)cc1`, the inhibition in [1] is -1.92%; in [2] it was 1.84%; in test [3] it was 2.14%; in test [4], 2.93%; in test [5] it was 3.2%; in test [6], -0.2%. Besides, the inhibition in test [7] amounted to 0.05%; in test [8] it was 1.63%; in test [9] it was 2.88%; in [10], 0.61%.

`NS(=O)(=O)c1ccc(Nc2cc(-c3ccc(O)c(F)c3)n[nH]2)cc1`: the inhibition was -3.83% in test [1]; 1.72% in test [2]; 14.8% in [3]; 2.42% in test [4]; 27.3% in test [5]; 4.46% in test [6]. Moreover, the inhibition was determined as 30.5% in [7], 1.52% in test [8], 20% in test [9] and 0.21% in test [10].

Take `COc1cc(C)c(N(C)C(=O)CN(C)C)cc1Nc1nc(Nc2cccc(F)c2C(N)=O)c2cc[nH]c2n1`: the inhibition is -3.09% in [1]; -1.15% in test [2]; 1.77% in [3]; 1.11% in [4]; -0.41% in [5]; 0.41% in test [6]. The inhibition in test [7] was -0.05%; in test [8], 0.29%; in test [9], 0.09%; in test [10], 0.48%.

Turning to `CN(C)CCCNc1nccc(-c2c(-c3ccc(F)cc3)nn3cc(C(F)(F)F)ccc23)n1`, the inhibition is -4.04% in [1]; 1.96% in [2]; 5.43% in test [3]; 4.54% in [4]; 4% in test [5]; 4.09% in test [6]. Also, the inhibition was 3.29% in test [7], 3.28% in test [8], 5.19% in test [9] and 1.28% in [10].

Turning to `FC(F)(F)c1cccc(Nc2nccc(-c3cnn4nc(-c5ccccc5)ccc34)n2)c1`, the inhibition in [1] is -5.84%; in [2], 0.92%; in test [3] it was 2.38%; in test [4], -0.38%; in test [5], 4.75%; in test [6], -1.63%. Further, the inhibition in [7] is 2.9%; in test [8], 1.86%; in test [9], 5.75%; in test [10], -0.65%.

As to `Nc1nccc(-c2c(-c3ccc(F)cc3)ncn2C2CCC(O)CC2)n1` (stereo not given), the inhibition in [1] was -1.54%; in test [2] it was 2.5%; in test [3], 16.9%; in [4], 3.86%; in [5], 33.6%; in test [6] it was 7.44%. Also, the inhibition is 36.6% in test [7], 5.19% in test [8], 33.9% in test [9] and 6.26% in [10].

With `COc1cc(Nc2ncc3c(C)nc(-c4cccc(Oc5ccccc5)c4)n3n2)cc(OC)c1OC`, the inhibition was -0.38% in test [1]; 2.03% in test [2]; 1.82% in test [3]; 2.82% in [4]; 1.6% in test [5]; 2.89% in [6]. The inhibition turned out to be 1.5% in test [7], 3.94% in test [8], 0.97% in test [9] and 0.51% in test [10].

`Cc1ccc(C(=O)NC2CCC2)cc1-c1ccc(C(=O)NCC2CC2)cc1`: the inhibition is -6.65% in test [1]; 1.89% in [2]; 1.67% in [3]; 1.26% in test [4]; 0.31% in test [5]; -0.23% in test [6]. Besides, the inhibition in test [7] was -0.39%; in test [8], 0.6%; in [9], 1.97%; in test [10], 0.82%.

For `NC(=O)c1ccc(Oc2nccc(-c3c(-c4ccc(F)cc4)ncn3C3CCNCC3)n2)cc1`, the inhibition was -4.13% in [1]; 2.12% in [2]; 3.91% in [3]; 5.26% in test [4]; 5.53% in [5]; -1.3% in test [6]. The inhibition in test [7] was -0.09%; in test [8], 2.63%; in test [9], 7.69%; in [10], 3.03%.

Consider `COc1cc(N2CCN(C(C)C)CC2)ccc1Nc1nc(Nc2ccc(F)cc2C(=O)NC[C@@H](O)CO)c2cc[nH]c2n1`, for which the inhibition is -2.37% in test [1]; 1.32% in test [2]; 5.35% in [3]; 2.98% in test [4]; 5.65% in test [5]; 3.03% in test [6]. For the same molecule, the inhibition amounted to 5.84% in test [7], 3.53% in test [8], 4.72% in test [9] and 2.48% in [10].

As to `COc1cc2ncn(-c3cc(OCCc4ccccc4)c(C(N)=O)s3)c2cc1OC`, the inhibition in test [1] is -0.86%; in test [2], -1.76%; in test [3], 6.39%; in test [4], 2.33%; in [5], 10.4%; in test [6] it was -0.05%. Besides, the inhibition is 11.6% in [7], 0.95% in test [8], 10.7% in test [9] and 1.49% in test [10].

As for `COc1cc2ncn(-c3cc(OCc4cccs4)c(C(N)=O)s3)c2cc1OC`, the inhibition in test [1] amounted to 11%; in test [2] it was 2.64%; in test [3] it was 29.8%; in test [4], 10.9%; in test [5], 51.6%; in [6], 7.47%. For the same molecule, the inhibition in test [7] came out at 50.4%; in test [8], 8.78%; in [9] it was 46.3%; in [10], 12.2%.
